Assay results published in PubChem BioAssay AID1159580 (chemical genetic matrix, 2015).
Where “and” joins values, the source holds several entries; their conditions need not be identical. Identical values can stand only once. Among all 5,500 compounds or so, about 2,000 (36%) were called active. Inconclusive results (about 18%) are left out. Cut-off read from the data, not from the text of the source: active = normalized growth mostly below about 0.91 (no sharp cut-off); inconclusive = no clear call, values can overlap the other calls; inactive = mostly above about 0.92. The list shows a part of the results.

Experiment: chemical genetic growth profiling, strain panel (AID 1159580);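 note: tested at 20 µM; growth read once vehicle control cultures reached saturation at 30 °C; 1 = growth at the plate median or of vehicle wells; lower values mean less growth of the strain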
Conditions: growth OD

Measured: normalized growth

O=C(O)CCCCCCCC(=O)O
inactive: S. cerevisiae deletion strains, locus YKL009W, strain mrt4, active compounds read low 0.937 | S. cerevisiae deletion strains, locus YKL068W, active compounds read low 1.01 | S. cerevisiae deletion strains, locus YKL085W, strain MDH1 (second series), active compounds read low 1 | S. cerevisiae deletion strains, locus YKL085W, strain MDH1, active compounds read low 1 | S. cerevisiae deletion strains, locus YKL160W, strain elf1, active compounds read low 1.04 | S. cerevisiae deletion strains, locus YKL190W, strain CNB1, active compounds read low 0.992 | S. cerevisiae deletion strains, locus YKR001C, strain vps1, active compounds read low 0.981 | S. cerevisiae deletion strains, locus YKR026C, strain gcn3, active compounds read low 1.01 | S. cerevisiae deletion strains, locus YKR091W, strain srl3, active compounds read low 0.996 | S. cerevisiae deletion strains, locus YLL001W, strain dnm1, active compounds read low 1.02 | S. cerevisiae deletion strains, locus YLL026W, active compounds read low 0.995 | S. cerevisiae deletion strains, locus YLL041C, strain sdh2, active compounds read low 0.993 | S. cerevisiae deletion strains, locus YLR027C, strain aat2, active compounds read low 1.01 | S. cerevisiae deletion strains, locus YLR039C, strain RIC1, active compounds read low 0.999 | S. cerevisiae deletion strains, locus YLR058C, strain SHM2, active compounds read low 0.978 | S. cerevisiae deletion strains, locus YLR102C, strain apc9, active compounds read low 0.99 | S. cerevisiae deletion strains, locus YLR113W, strain HOG1, active compounds read low 0.966 | S. cerevisiae deletion strains, locus YLR221C, strain rsa3, active compounds read low 1.01 | S. cerevisiae deletion strains, locus YLR258W, strain gsy2, active compounds read low 1.02 | S. cerevisiae deletion strains, locus YLR262C, strain YPT6 (second series), active compounds read low 0.981 | S. cerevisiae deletion strains, locus YLR262C, strain YPT6, active compounds read low 0.949 | S. cerevisiae deletion strains, locus YLR268W, strain sec22, active compounds read low 1.01 | S. cerevisiae deletion strains, locus YLR320W, strain mms22, active compounds read low 1 | S. cerevisiae deletion strains, locus YLR330W, strain CHS5, active compounds read low 0.995 | S. cerevisiae deletion strains, locus YLR342W, strain FKS1 (second series), active compounds read low 1.03 | S. cerevisiae deletion strains, locus YLR342W, strain FKS1, active compounds read low 1.01 | S. cerevisiae deletion strains, locus YLR357W, strain rsc2, active compounds read low 1.05 | S. cerevisiae deletion strains, locus YLR370C, strain arc18, active compounds read low 1.01 | S. cerevisiae deletion strains, locus YLR371W, strain rom2, active compounds read low 0.991 | S. cerevisiae deletion strains, locus YLR384C, strain iki3, active compounds read low 0.994 | S. cerevisiae deletion strains, locus YLR418C, strain cdc73, active compounds read low 1.02 | S. cerevisiae deletion strains, locus YML016C, strain PPZ1, active compounds read low 0.991 | S. cerevisiae deletion strains, locus YML032C, strain rad52, active compounds read low 0.972 | S. cerevisiae deletion strains, locus YML120C, strain ndi1, active compounds read low 1 | S. cerevisiae deletion strains, locus YML124C, strain tub3, active compounds read low 0.991 | S. cerevisiae deletion strains, locus YMR058W, strain fet3, active compounds read low 1.01 | S. cerevisiae deletion strains, locus YMR078C, strain ctf18, active compounds read low 0.983 | S. cerevisiae deletion strains, locus YMR125W, strain sto1, active compounds read low 1.03 | S. cerevisiae deletion strains, locus YMR129W, active compounds read low 1.01 | S. cerevisiae deletion strains, locus YMR205C, strain PFK2, active compounds read low 1.02 | S. cerevisiae deletion strains, locus YMR223W, strain ubp8, active compounds read low 1 | S. cerevisiae deletion strains, locus YMR231W, strain pep5, active compounds read low 1.01 | S. cerevisiae deletion strains, locus YMR263W, strain SAP30, active compounds read low 0.984 and 1.01 | S. cerevisiae deletion strains, locus YMR307W, strain GAS1, active compounds read low 1.12 | S. cerevisiae deletion strains, locus YNL067W, strain RPL9B, active compounds read low 0.996 | S. cerevisiae deletion strains, locus YNL071W, strain lat1, active compounds read low 1 | S. cerevisiae deletion strains, locus YNL128W, strain TEP1, active compounds read low 0.976 | S. cerevisiae deletion strains, locus YNL153C, strain GIM3, active compounds read low 0.986 and 1.02 | S. cerevisiae deletion strains, locus YNL175C, strain NOP13, active compounds read low 1.01 | S. cerevisiae deletion strains, locus YNL183C, strain NPR1, active compounds read low 0.945 | S. cerevisiae deletion strains, locus YNL197C, strain WHI3, active compounds read low 1.01 | S. cerevisiae deletion strains, locus YNL209W, strain ssb2, active compounds read low 1 | S. cerevisiae deletion strains, locus YNL224C, strain SQS1, active compounds read low 1 | S. cerevisiae deletion strains, locus YNL233W, strain BNI4, active compounds read low 0.994 | S. cerevisiae deletion strains, locus YNL248C, strain rpa49, active compounds read low 1.04 | S. cerevisiae deletion strains, locus YNL250W, strain rad50, active compounds read low 0.988 | S. cerevisiae deletion strains, locus YNL271C, strain bni1, active compounds read low 0.992 | S. cerevisiae deletion strains, locus YNL298W, strain CLA4, active compounds read low 0.926 | S. cerevisiae deletion strains, locus YNL307C, strain MCK1, active compounds read low 0.992 | S. cerevisiae deletion strains, locus YNL322C, strain KRE1 (second series), active compounds read low 1.04 | S. cerevisiae deletion strains, locus YNL322C, strain KRE1, active compounds read low 0.992 | S. cerevisiae deletion strains, locus YNR049C, strain mso1, active compounds read low 1.01 | S. cerevisiae deletion strains, locus YNR052C, strain pop2, active compounds read low 0.974 | S. cerevisiae deletion strains, locus YOL006C, strain TOP1, active compounds read low 1.02 | S. cerevisiae deletion strains, locus YOL012C, strain htz1 0.954 | S. cerevisiae deletion strains, locus YOL147C, strain pex11, active compounds read low 1 | S. cerevisiae deletion strains, locus YOR001W, strain rrp6, active compounds read low 1 | S. cerevisiae deletion strains, locus YOR061W, strain CKA2, active compounds read low 0.973 | S. cerevisiae deletion strains, locus YOR069W, strain VPS5, active compounds read low 0.998 | S. cerevisiae deletion strains, locus YOR070C, strain gyp1, active compounds read low 1.02 | S. cerevisiae deletion strains, locus YOR080W, strain dia2, active compounds read low 1.01 | S. cerevisiae deletion strains, locus YOR083W, strain WHI5 (second series), active compounds read low 1.02 | S. cerevisiae deletion strains, locus YOR083W, strain WHI5, active compounds read low 1 | S. cerevisiae deletion strains, locus YOR106W, strain vam3, active compounds read low 1.03 | S. cerevisiae deletion strains, locus YOR136W, strain idh2, active compounds read low 0.962 | S. cerevisiae deletion strains, locus YOR144C, strain elg1, active compounds read low 0.993 | S. cerevisiae deletion strains, locus YOR184W, strain ser1, active compounds read low 0.988 | S. cerevisiae deletion strains, locus YOR231W, strain MKK1, active compounds read low 0.973 | S. cerevisiae deletion strains, locus YOR265W, strain rbl2, active compounds read low 1.01 | S. cerevisiae deletion strains, locus YOR270C, strain vph1, active compounds read low 1.1 | S. cerevisiae deletion strains, locus YOR290C, strain snf2, active compounds read low 1.04 | S. cerevisiae deletion strains, locus YOR316C, strain cot1, active compounds read low 0.985 | S. cerevisiae deletion strains, locus YPL051W, strain arl3, active compounds read low 1.02 | S. cerevisiae deletion strains, locus YPL055C, strain LGE1, active compounds read low 0.957 | S. cerevisiae deletion strains, locus YPL078C, strain atp4, active compounds read low 1.03 | S. cerevisiae deletion strains, locus YPL106C, strain sse1, active compounds read low 0.996 | S. cerevisiae deletion strains, locus YPL240C, strain hsp82, active compounds read low 1.01 | S. cerevisiae deletion strains, locus YPL241C, strain CIN2, active compounds read low 0.997 and 1.01 | S. cerevisiae deletion strains, locus YPL256C, strain CLN2, active compounds read low 0.988 | S. cerevisiae deletion strains, locus YPR119W, strain clb2, active compounds read low 0.987 | S. cerevisiae deletion strains, locus YPR141C, strain kar3, active compounds read low 1 | S. cerevisiae deletion strains, locus YPR163C, strain tif3, active compounds read low 0.987 | S. cerevisiae deletion strains, locus YPR167C, strain met16, active compounds read low 0.99 | S. cerevisiae deletion strains, strain wtn01, active compounds read low 0.983 | S. cerevisiae strains, strain wild type, active compounds read low 0.999
